The values that follow come from PubChem BioAssay AID2732 (Emory University Molecular Libraries Screening Center, 2010).

The campaign covered roughly 220,000 compounds. About 8,200 (3.7%) were called active. The entries come from a sample that favours actives as a whole. A number with no mark means an inactive call.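 Rule for the calls: active = compounds that reduced the stress-induced luciferase reporter signal by more than about 70% of percent inhibition (limit read from the data); inactive = the rest.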

The inhibition is the drop in the measured response relative to a control, in per cent.

A short description of the experiment: blockers of ER-stress CHOP reporter expression – cell-based, unfolded protein response, luciferase reporter, primary screen (AID 2732).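 Note: 0% = tunicamycin plus vehicle and 100% = wells without tunicamycin.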 The settings on record: CHO-K1 CHOP-promoter luciferase, tunicamycin-induced, 15-18 h; at 10 µM; hits give high values. (A reporter such as luciferase makes a cellular process visible.)
On to `CCCCCCCCCCCCn1ccc(=N)cc1`, for which the inhibition was 90.9% (active).
Regarding `COC(=O)N(c1ccc(OC)cc1)P1(=S)OCCC(C)O1` (stereo not given), the inhibition was -1.61%.
Under `C=CCN1CCC2(C)c3cc(O)ccc3CC1[C@@H]2C` (stereo not given in full) stands 9.89%; under `CCCCC(=O)N/N=C/c1c(O)n(-c2ccccc2)c(=O)[nH]c1=O`, -1.28%.
`O=C(CCNS(=O)(=O)c1ccccc1)Nc1ccc(Cl)cc1C(=O)c1ccccc1`: the inhibition was -12.3%.
Under `Cc1ccc(-n2c(-c3ccc([N+](=O)[O-])cc3)nc3ccccc3c2=O)cc1` stands -10.7%; under `O=c1[nH]c(=O)n(CCc2ccc(F)cc2)c(O)c1/C=N/N1CCCCC1`, 3.76%; under `CCN1c2nc3c(C)cccn3c(=O)c2CC2(C(=O)N(C)C(=O)N(C)C2=O)C1C` (stereo not given), 6.18%.
Under `CN(C)c1ccc(/C=C2\CC3C4CC=C5CC(O)CCC5(C)C4CCC3(C)C2=O)cc1` (stereo not given) stands 96% (active); under `O=C1NC(=O)N(Cc2ccco2)C(=O)/C1=C\c1ccc(-c2ccc(F)cc2)o1`, 4.85%.
On to `Cn1c(O)c(C(=Nc2ccc(F)cc2)c2ccccc2)c(=O)n(C)c1=O`, for which the inhibition is 2.66%.
Under `CCOC(=O)c1ncn2c1[C@@H]1CCCN1C(=O)c1cc(OC)ccc1-2` stands -1.91%; under `O=C1NC(=O)N(CCc2ccc(F)cc2)C(=O)/C1=C/C=C/c1ccccc1`, 79.8% (active); under `CC(=C1C(=O)c2ccccc2C1=O)N1CCN(CCN=Cc2c(O)n(C)c(=O)n(C)c2=O)CC1`, -9.11%.
Under `CCC1(C)CC(CCNCc2ccc(N(C)C)cc2)(c2ccc(F)cc2)CCO1` (stereo not given) stands 8.31%.
Under `CC(c1ccccc1)(c1ccccc1)c1ccncc1` stands 34.4%.
On to `CCCCn1c(O)c(C(CC)=NCc2ccco2)c(=O)[nH]c1=O`, for which the inhibition is 6.6%.
Under `CCCCCn1c(=O)c(C(=O)NCc2ccccn2)c(O)c2ccccc21` stands 40.5%.
Take `COc1ccc(NC(=O)c2cn(CCC#N)nc2-c2ccc([N+](=O)[O-])cc2)cc1`: the inhibition is -2.78%.
As to `CN(C)CC1Oc2ccccc2OC1(O)c1ccccc1` (stereo not given), the inhibition was 88.8% (active).
Under `CC(=O)N1CN2CN(C(C)=O)CC(C(=O)c3ccc(Br)cc3)(C2)C1` stands 5.64%; under `CCN1CCN(c2ccc([N+](=O)[O-])cc2C#N)CC1`, 8.37%; under `Cc1ccc2c(c1)C1CN(C)CCC1N2C(=O)Cn1nnc(-c2ccccc2F)n1` (stereo not given), 3.99%.
Take `COc1ccc2c(c1O)-c1cccc3c1[C@@H](C2)N(C)CC3`: the inhibition was -0.63%.
Under `O=C(CSC1c2ccccc2-c2ccccc21)N/N=C/c1ccccc1` stands 97.3% (active); under `CCC(=NCCCO)c1c(O)n(-c2ccc(OC)cc2)c(=O)[nH]c1=O`, 14.6%.
In the case of `Cc1ccc(CN2CCCC(C(=O)c3ccc4c(c3)OCO4)C2)cc1C` (stereo not given), the inhibition was -2.37%.
Under `CCC(=O)CC(c1ccc([N+](=O)[O-])cc1)c1c(O)c2ccccc2oc1=O` (stereo not given) stands -16.6%; under `O=c1[nH]c(=O)n(CCc2ccccc2)c(O)c1/C=N/N1CCOCC1`, -18.4%.
Take `COc1ccc(CN2C(=O)NC(=O)/C(=C\c3ccc(OC)c(OC)c3OC)C2=O)cc1`: the inhibition is -5.09%.
Under `CCCCCCN=C(CC)c1c(O)n(CCCC)c(=O)[nH]c1=O` stands 106% (active); under `COc1ccc(NC(=O)N2CCC3(CC2)OCCO3)c(OC)c1`, 18.7%.
Under `O=C(O)COc1ccccc1/C=C1\C(=O)NC(=O)N(CCC2=CCCCC2)C1=O` stands -7.81%.
Under `COc1cc(C(c2c(O)c3ccccc3oc2=O)c2c(C)n(C)n(-c3ccccc3)c2=O)ccc1O` (stereo not given) stands 8.54%.
Regarding `CC1(C)Cc2c(C#N)c(N3CCNCC3)nc(-c3ccco3)c2CS1`, the inhibition is 3.49%.
Regarding `CN1CCN(C(=S)SCC(=O)Nc2ccc(Cl)cc2C(=O)c2ccccc2)CC1`, the inhibition is 35%.
In the case of `Cc1ccc(-n2c(C)cc(/C=C3\C(=O)NC(=O)N(C)C3=O)c2C)cc1C`, the inhibition is 78.5% (active).
Regarding `CCOP(=O)(OCC)C(O)c1ccc(OC)cc1OC` (stereo not given), the inhibition is 1.95%.
Under `CC(=O)c1c(O)c(C)c(O)c(Cc2c(O)c3c(c(C(=O)/C=C/c4ccccc4)c2O)OC(C)(C)C=C3)c1O` stands -9.85%; under `CCCCCn1c(=O)c(C(=O)Nc2c(C)n(C)n(-c3ccccc3)c2=O)c(O)c2ccccc21`, 89.7% (active).
Under `Cc1cc(C=C2C(=O)NC(=O)NC2=O)c(C)n1-c1ccncc1` stands 16.7%; under `Cc1ccnc(-n2c(C)cc(/C=C3\C(=O)NC(=S)N(C)C3=O)c2C)c1`, -16.7%; under `O=C(COC(=O)c1ccccc1)Nc1ccc(Cl)cc1C(=O)c1ccccc1`, 80.1% (active).
Under `COc1ccc(-n2c(-c3ccccc3)nc3ccccc3c2=O)cc1` stands -0.77%; under `O=C(O)C1C2CCC(O2)C1C(=O)O` (stereo not given), -11.8%.
